In PubChem BioAssay (NCI) one finds growth data, which are given here for eight compounds.

Molecules are shown by their SMILES. This is part of a sample that, as a whole, favours compounds with a hit. Of some 83,000 tested, about 20% had one in any assay.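 Note: values are percent growth. 100 is the growth of untreated cells, values between 100 and 0 indicate rising inhibition; between -100 and 0 indicates cell death.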 A number with no mark means an inactive call. Activity calls are given as the source filed them. How the source made its calls: active means growth percent below 10; inactive means the rest.

Some test systems named below: NCI-H23 lung; NCI-H226 lung; NCI-H322M lung; HOP-62 NSCLC; NCI-H460 lung; NCI-H522 lung; A549/ATCC NSCLC; 786-0 renal; COLO 205 colon; DU-145 prostate; K-562 leukemia; MALME-3M melanoma; MDA-MB-231 breast; RXF 393 renal; SF-268 CNS; SF-295 CNS; SF-539 CNS; UACC-257 melanoma; M14 melanoma; HCT-15 colon.
What all share (experiment): NCI-60 one-dose screen, 48 h (100 = growth as untreated, 0 = no growth, -100 = all killed)
What all share (conditions): 10 µM unless noted

On to `COC1CC2CCC(C)C(O)(O2)C(=O)C(=O)N2CCCCC2C(=O)OC(C(C)CC2CCC(O)C(OC)C2)CC(=O)C(C)C=C(C)C(O)C(OC)C(=O)C(C)CC(C)/C=C/C=C/C=C1C` (stereo unspecified), for which the growth was 49.2% in the assay on NCI-H23 lung; 48.6% in the assay on NCI-H226 lung; 39.4% in the assay with NCI-H322M lung; 51.3% in the assay with HOP-62 NSCLC; 43.1% in the assay with NCI-H460 lung; 42.7% in the assay with NCI-H522 lung. In addition, the growth in the assay with A549/ATCC NSCLC was 36.8%; in the assay with 786-0 renal, 43%; in the assay with COLO 205 colon, 64.7%; with DU-145 prostate, 42%; in the assay on K-562 leukemia it was 70.4%; in the assay with MALME-3M melanoma it was 21.1%. Moreover, the growth was 52.4% in the assay with MDA-MB-231 breast; 20.4% with RXF 393 renal; 57.2% in the assay on SF-268 CNS; 16.6% with SF-295 CNS; 35.8% in the assay with SF-539 CNS; 50.8% in the assay on UACC-257 melanoma. Further, the growth is 48.5% in the assay with M14 melanoma and 46.2% in the assay with HCT-15 colon.

Take `O=C(NCCc1ccccc1)C1CCC(=O)N1Cc1ccc(Br)cc1` (stereo unspecified): the growth is 104% in the assay with NCI-H23 lung; 95.1% with NCI-H226 lung; 101% with NCI-H322M lung; 93% in the assay on HOP-62 NSCLC; 102% in the assay on NCI-H460 lung; 67.1% in the assay with NCI-H522 lung. The growth was 79.1% in the assay on A549/ATCC NSCLC; 105% in the assay with 786-0 renal; 108% in the assay on COLO 205 colon; 109% in the assay with DU-145 prostate; 107% with K-562 leukemia; 96.7% with MALME-3M melanoma. The growth in the assay on MDA-MB-231 breast is 114%; with RXF 393 renal it was 106%; with SF-268 CNS, 106%; with SF-295 CNS, 106%; with SF-539 CNS, 96%; in the assay with UACC-257 melanoma it was 79.9%. In addition, the growth in the assay with M14 melanoma was 104%; in the assay with HCT-15 colon, 108%.

Take `O=C1/C(=C/c2ccc([N+](=O)[O-])o2)Oc2ccc(Cl)cc21`: the growth with NCI-H23 lung was 21.3%; in the assay on NCI-H226 lung, -7.54% (active); with NCI-H322M lung it was 79%; in the assay on HOP-62 NSCLC, 74.5%; in the assay with NCI-H460 lung, 75.4%; with NCI-H522 lung, -84.4% (active). Besides, the growth in the assay on A549/ATCC NSCLC was 92.4%; in the assay on 786-0 renal it was -53.7% (active); in the assay with COLO 205 colon it was -57.8% (active); in the assay with DU-145 prostate it was 35.7%; in the assay on K-562 leukemia it was -30.1% (active); in the assay on MALME-3M melanoma it was -45.6% (active). The growth is -61.9% (active) in the assay on MDA-MB-231 breast; -72.2% (active) in the assay with RXF 393 renal; -52% (active) in the assay on SF-268 CNS; 103% in the assay on SF-295 CNS; -25.6% (active) in the assay on SF-539 CNS; -2.07% (active) in the assay on UACC-257 melanoma. Moreover, the growth in the assay with M14 melanoma was -18.8% (active).

Regarding `COc1cccc2c1O/C(=C\c1c([N+](=O)[O-])ncn1C)C2=O`, the growth in the assay on NCI-H23 lung is 99.8%; in the assay with NCI-H226 lung it was 96.9%; with NCI-H322M lung, 84.7%; with HOP-62 NSCLC, 105%; in the assay with NCI-H460 lung it was 109%; with NCI-H522 lung, 84.3%. The growth in the assay on A549/ATCC NSCLC was 99.8%; in the assay with 786-0 renal, 96.1%; with COLO 205 colon, 109%; in the assay with DU-145 prostate, 102%; with K-562 leukemia, 89.9%; in the assay with MALME-3M melanoma, 92.4%. Moreover, the growth in the assay on MDA-MB-231 breast is 119%; with RXF 393 renal, 113%; in the assay on SF-268 CNS, 98.3%; in the assay on SF-295 CNS, 98.2%; in the assay with SF-539 CNS, 100%; in the assay on UACC-257 melanoma, 93.5%. For the same compound, the growth in the assay on M14 melanoma is 103%; in the assay on HCT-15 colon, 91.4%.

Regarding `COc1ccc(OC)c(NC(=O)c2cc3oc4ccccc4c3cc2O)c1`, the growth in the assay with NCI-H23 lung was 87.4%; in the assay on NCI-H226 lung, 90.7%; in the assay with NCI-H322M lung, 101%; in the assay with HOP-62 NSCLC, 72.4%; with NCI-H460 lung it was 100%; in the assay on NCI-H522 lung, 90.6%. Moreover, the growth is 88.4% in the assay on A549/ATCC NSCLC; 93.1% in the assay on 786-0 renal; 88.8% in the assay on COLO 205 colon; 106% with DU-145 prostate; 86.4% in the assay on K-562 leukemia; 69.7% in the assay with MALME-3M melanoma. Further, the growth in the assay on MDA-MB-231 breast was 100%; with RXF 393 renal, 143%; in the assay with SF-268 CNS, 87.9%; in the assay on SF-295 CNS it was 92%; in the assay with SF-539 CNS it was 90.3%; in the assay on UACC-257 melanoma it was 92%. The figures for the growth in the assay on M14 melanoma and with HCT-15 colon were 95.7% and 96.7%, respectively.

For `COc1cccc2c1C(=O)c1c(O)c3c(c(O)c1C2=O)C[C@@](O)(/C(C)=N/NC(=O)c1cccc([N+](=O)[O-])c1)C[C@@H]3OC1CC(N)C(O)C(C)O1` (stereo partly specified), the growth was -33.6% (active) in the assay on NCI-H23 lung; -67.4% (active) in the assay on NCI-H226 lung; -3.02% (active) in the assay with NCI-H322M lung; -23.8% (active) with HOP-62 NSCLC; -38.5% (active) in the assay with NCI-H460 lung; -61% (active) with NCI-H522 lung. The growth in the assay with A549/ATCC NSCLC was -53.4% (active); in the assay with 786-0 renal, -24.6% (active); with COLO 205 colon, -98.1% (active); with DU-145 prostate, -49.7% (active); in the assay on K-562 leukemia it was -75.7% (active); with MALME-3M melanoma, -93.6% (active). Besides, the growth in the assay on MDA-MB-231 breast was -5.42% (active); in the assay on RXF 393 renal, -64.9% (active); with SF-268 CNS, -20% (active); in the assay on SF-295 CNS it was -38.5% (active); in the assay on SF-539 CNS, -25.7% (active); in the assay on UACC-257 melanoma, -37.4% (active). Moreover, the growth in the assay with M14 melanoma was -43.8% (active).

As for `Cc1nc2c(O)cccc2cc1CO`, the growth in the assay on NCI-H23 lung is 94.9%; in the assay on NCI-H226 lung, 114%; with NCI-H322M lung, 165%; in the assay with HOP-62 NSCLC, 106%; in the assay with NCI-H460 lung, 103%; in the assay on NCI-H522 lung, 107%. In addition, the growth is 109% in the assay with A549/ATCC NSCLC; 96.3% in the assay on 786-0 renal; 142% with COLO 205 colon; 113% with DU-145 prostate; 82.8% with K-562 leukemia; 178% with MALME-3M melanoma. For the same compound, the growth in the assay on MDA-MB-231 breast is 110%; in the assay with RXF 393 renal, 136%; in the assay with SF-268 CNS, 99.8%; in the assay on SF-295 CNS, 106%; in the assay on SF-539 CNS, 93.5%; in the assay on UACC-257 melanoma it was 116%. Further, in the assay on M14 melanoma, the growth is 110%.

For the compound `COc1ccc(Cn2cc3c(c2-c2ccccc2)CCc2cncnc2-3)cc1`, the growth in the assay on NCI-H23 lung is 69.9%; in the assay with NCI-H226 lung it was 72.1%; in the assay with NCI-H322M lung it was 110%; with HOP-62 NSCLC, 61.1%; in the assay on NCI-H460 lung, 27%; in the assay on NCI-H522 lung, 26.1%. For the same compound, the growth is 46.6% in the assay with A549/ATCC NSCLC; 57.3% in the assay on 786-0 renal; 45.5% with COLO 205 colon; 72.9% in the assay with DU-145 prostate; 22.1% with K-562 leukemia; 26.9% in the assay with MALME-3M melanoma. Further, the growth is 50% with MDA-MB-231 breast; 55.3% with RXF 393 renal; 63.1% in the assay with SF-268 CNS; 24.3% with SF-295 CNS; 59.7% in the assay with SF-539 CNS; 74.9% in the assay on UACC-257 melanoma. The growth with M14 melanoma is 24.5%.
